# ChEMBL document CHEMBL1961873, “Compounds: GSK PKIS; Assays: Nanosyn kinase panel” (2012)
# Molecular target: T1, cGMP-dependent protein kinase 2 (Homo sapiens) (UniProt Q13237)
# T1 sequence (whole entry): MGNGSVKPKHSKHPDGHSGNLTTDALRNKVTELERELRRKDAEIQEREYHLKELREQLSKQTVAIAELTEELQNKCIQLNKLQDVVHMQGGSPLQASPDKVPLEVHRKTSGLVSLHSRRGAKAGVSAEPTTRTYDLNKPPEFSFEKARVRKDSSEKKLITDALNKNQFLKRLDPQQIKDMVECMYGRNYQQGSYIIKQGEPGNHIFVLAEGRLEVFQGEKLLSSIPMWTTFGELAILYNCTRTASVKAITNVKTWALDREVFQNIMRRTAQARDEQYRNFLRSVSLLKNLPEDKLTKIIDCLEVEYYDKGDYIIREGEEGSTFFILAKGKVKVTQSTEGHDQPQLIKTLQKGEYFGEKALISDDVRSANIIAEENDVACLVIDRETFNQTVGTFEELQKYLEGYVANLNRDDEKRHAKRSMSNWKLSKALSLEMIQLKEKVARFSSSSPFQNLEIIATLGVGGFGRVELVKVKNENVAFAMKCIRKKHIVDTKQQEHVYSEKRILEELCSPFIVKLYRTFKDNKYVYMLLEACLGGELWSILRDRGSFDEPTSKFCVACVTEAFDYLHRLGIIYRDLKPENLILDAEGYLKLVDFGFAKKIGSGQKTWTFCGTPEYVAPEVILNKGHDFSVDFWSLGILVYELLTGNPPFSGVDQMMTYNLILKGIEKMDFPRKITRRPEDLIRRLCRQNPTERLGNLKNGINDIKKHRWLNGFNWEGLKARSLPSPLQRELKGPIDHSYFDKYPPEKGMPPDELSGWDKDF
# Details: at 0.1 µM
row,Structure (SMILES),inhibition [%]
1,Cc1ccc(O)cc1Nc1ccnc2cc(-c3ccccn3)ccc12,1.7
2,COC(=O)c1sc(-n2cnc3cc(OC)c(OC)cc32)cc1OCc1ccccc1C(F)(F)F,1.58
3,COc1cc2ncn(-c3cc(OCc4ccccc4C(F)(F)F)c(C(=O)N(C)C)s3)c2cc1OC,-0.41
4,CC(C)COC(=O)c1ccc2c(c1)/C(=C/Nc1ccc(S(N)(=O)=O)cc1)C(=O)N2,11
5,CCc1nn2ncccc2c1-c1ccnc(NC2CC2)n1,0.96
6,CC(=O)Nc1cccc(C#Cc2cncnc2Nc2ccc(OCc3cccc(F)c3)c(Cl)c2)c1,2.86
7,CCn1cc(-c2ccnc3[nH]ccc23)c(-c2cccc(NC(=O)Nc3ccc(OCc4ccccc4)cc3)c2)n1,2.48
8,COc1ccc(-c2nn3ncccc3c2-c2ccnc(Nc3ccc4c(c3)OCCO4)n2)cc1,0.2
9,COC(=O)Nc1nc2ccc(S(=O)(=O)c3ccc(NC(=O)Nc4cc(C(F)(F)F)ccc4F)cc3)cc2[nH]1,2.34
10,Cc1ccc2c(-c3ccnc(Nc4ccccc4)n3)c(-c3ccc(F)cc3)nn2n1,3.01
11,COc1cccc(-n2ncc3c(N/N=C/c4ccc(F)cc4)ncnc32)c1,2.19
12,CCn1c(-c2nonc2N)nc2c(C#CC(C)(C)O)ncc(OC3CCNCC3)c21,60.5
13,Nc1ncc(-c2cccc(S(N)(=O)=O)c2)c2scc(-c3ccc(F)c(Cl)c3)c12,2.34
14,O=C(Nc1n[nH]c2cc(-c3ccc(F)cc3)ccc12)C1CC1,3.33
15,[O-][S+]1CCN(Cc2ccc(-c3ccc4ncnc(Nc5ccc(OCc6cccc(F)c6)c(Cl)c5)c4c3)o2)CC1,3.53
16,Fc1cccc(COc2ccc(Nc3ncnc4sc(-c5ccco5)cc34)cc2Cl)c1,1.59
17,NS(=O)(=O)c1ccc(Nc2ncc(-c3ccccc3)o2)cc1,2.69

row,Structure (SMILES),inhibition [%]
1,CCNC(=O)O[C@H]1CN[C@H](C#Cc2cc3ncnc(Nc4ccc(OCc5cccc(F)c5)c(Cl)c4)c3s2)C1,-0.03
2,CCN(CC)S(=O)(=O)c1ccc(OC)c(Nc2ncc(-c3ccccc3)o2)c1,0.25
3,COc1ccc(-c2oc3ncnc(N)c3c2-c2ccc(NC(=O)Nc3cc(C(F)(F)F)ccc3F)cc2)cc1,3.35
4,CNC(=O)c1cc(-c2ccc(F)cc2)cc(-c2ccc(S(=O)(=O)N3CCCC3)cc2)c1N,1.41
5,CCn1c(-c2nonc2N)nc2ccccc21,26.9
6,CCn1c(-c2nonc2N)nc2c(C#CC(C)(C)O)nc(OC[C@H](N)c3ccccc3)cc21,56.9
7,CCn1c(-c2nonc2N)nc2cnc(Oc3cccc(NC(=O)c4ccc(N(C)C)cc4)c3)cc21,21.7
8,COc1ccc(CNC(=O)c2ccc(-c3cc(-c4nnc(C)o4)ccc3C)cc2)cc1,2.93
9,Clc1ccc(-c2nn3ncccc3c2-c2ccnc(Nc3ccccc3)n2)cc1,1.46
10,COc1cc(/C=N/Nc2ncnc3[nH]ncc23)ccc1O,13.5
11,CCOc1ccc2c(-c3ccnc(Nc4cccc(C(F)(F)F)c4)n3)cnn2n1,0.91
12,NS(=O)(=O)c1ccc(N/N=C2\C(=O)Nc3ccc4ncccc4c32)cc1,9.97
13,O=C(O[C@H]1CN[C@H](C#Cc2cc3ncnc(Nc4ccc(Cc5ccccc5)cc4)c3s2)C1)N1CCOCC1,4.54
14,FC(F)(F)c1cccc(-c2nn3ncccc3c2-c2ccnc(Nc3ccc4c(c3)OCCO4)n2)c1,0.46
15,c1cc(-c2cnn3nc(N4CCOCC4)ccc23)nc(NC2CC2)n1,2.25
16,COc1ccc(-c2cc3c(N)ncnc3o2)cc1,-1.2

# Molecular target: T1, cGMP-dependent protein kinase 2 (Homo sapiens)
# Details: at 1 µM
row,Structure (SMILES),inhibition [%]
1,Cc1ccc(O)cc1Nc1ccnc2cc(-c3ccccn3)ccc12,3.8
2,COC(=O)c1sc(-n2cnc3cc(OC)c(OC)cc32)cc1OCc1ccccc1C(F)(F)F,3.35
3,COc1cc2ncn(-c3cc(OCc4ccccc4C(F)(F)F)c(C(=O)N(C)C)s3)c2cc1OC,0.43
4,CC(C)COC(=O)c1ccc2c(c1)/C(=C/Nc1ccc(S(N)(=O)=O)cc1)C(=O)N2,54.4
5,CCc1nn2ncccc2c1-c1ccnc(NC2CC2)n1,3.27
6,CC(=O)Nc1cccc(C#Cc2cncnc2Nc2ccc(OCc3cccc(F)c3)c(Cl)c2)c1,1.98
7,CCn1cc(-c2ccnc3[nH]ccc23)c(-c2cccc(NC(=O)Nc3ccc(OCc4ccccc4)cc3)c2)n1,1.43
8,COc1ccc(-c2nn3ncccc3c2-c2ccnc(Nc3ccc4c(c3)OCCO4)n2)cc1,-1.06
9,COC(=O)Nc1nc2ccc(S(=O)(=O)c3ccc(NC(=O)Nc4cc(C(F)(F)F)ccc4F)cc3)cc2[nH]1,2.48
10,Cc1ccc2c(-c3ccnc(Nc4ccccc4)n3)c(-c3ccc(F)cc3)nn2n1,2.49
11,COc1cccc(-n2ncc3c(N/N=C/c4ccc(F)cc4)ncnc32)c1,2.67
12,CCn1c(-c2nonc2N)nc2c(C#CC(C)(C)O)ncc(OC3CCNCC3)c21,83.2
13,Nc1ncc(-c2cccc(S(N)(=O)=O)c2)c2scc(-c3ccc(F)c(Cl)c3)c12,1.46
14,O=C(Nc1n[nH]c2cc(-c3ccc(F)cc3)ccc12)C1CC1,5.58
15,[O-][S+]1CCN(Cc2ccc(-c3ccc4ncnc(Nc5ccc(OCc6cccc(F)c6)c(Cl)c5)c4c3)o2)CC1,5.63
16,Fc1cccc(COc2ccc(Nc3ncnc4sc(-c5ccco5)cc34)cc2Cl)c1,-0.65
17,NS(=O)(=O)c1ccc(Nc2ncc(-c3ccccc3)o2)cc1,3.98

row,Structure (SMILES),inhibition [%]
1,CCNC(=O)O[C@H]1CN[C@H](C#Cc2cc3ncnc(Nc4ccc(OCc5cccc(F)c5)c(Cl)c4)c3s2)C1,2.81
2,CCN(CC)S(=O)(=O)c1ccc(OC)c(Nc2ncc(-c3ccccc3)o2)c1,0.95
3,COc1ccc(-c2oc3ncnc(N)c3c2-c2ccc(NC(=O)Nc3cc(C(F)(F)F)ccc3F)cc2)cc1,5.54
4,CNC(=O)c1cc(-c2ccc(F)cc2)cc(-c2ccc(S(=O)(=O)N3CCCC3)cc2)c1N,0.53
5,CCn1c(-c2nonc2N)nc2ccccc21,70.6
6,CCn1c(-c2nonc2N)nc2c(C#CC(C)(C)O)nc(OC[C@H](N)c3ccccc3)cc21,78.8
7,CCn1c(-c2nonc2N)nc2cnc(Oc3cccc(NC(=O)c4ccc(N(C)C)cc4)c3)cc21,60.8
8,COc1ccc(CNC(=O)c2ccc(-c3cc(-c4nnc(C)o4)ccc3C)cc2)cc1,4.96
9,Clc1ccc(-c2nn3ncccc3c2-c2ccnc(Nc3ccccc3)n2)cc1,3.41
10,COc1cc(/C=N/Nc2ncnc3[nH]ncc23)ccc1O,55
11,CCOc1ccc2c(-c3ccnc(Nc4cccc(C(F)(F)F)c4)n3)cnn2n1,0.29
12,NS(=O)(=O)c1ccc(N/N=C2\C(=O)Nc3ccc4ncccc4c32)cc1,46.1
13,O=C(O[C@H]1CN[C@H](C#Cc2cc3ncnc(Nc4ccc(Cc5ccccc5)cc4)c3s2)C1)N1CCOCC1,3.68
14,FC(F)(F)c1cccc(-c2nn3ncccc3c2-c2ccnc(Nc3ccc4c(c3)OCCO4)n2)c1,3.03
15,c1cc(-c2cnn3nc(N4CCOCC4)ccc23)nc(NC2CC2)n1,11.9
16,COc1ccc(-c2cc3c(N)ncnc3o2)cc1,1.5
